Screens: PubChem BioAssay, National Center for Advancing Translational Sciences (NCATS)
The list is not random: actives were taken first. Their share in the collection is about 3.2%.
PMP22 txn – Cell-based coincidence reporter assay to measure PMP22 gene transcription in S16 Pmp22-F2sN cells - Primary screen; Potency, µM (highest dose often 57.5 µM), most hits filed as inhibitors; S16 Pmp22-F2sN Schwann cells, FLuc/NLuc coincidence luminescence, 24 h; hit rate 2% among 43,000; active = clear falling dose curves in both reporters; inconclusive = both reporters move, but less clearly or upward; inactive = either reporter flat; the % is the NLuc reporter signal
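Luminescent read-out of sequential FLuc and NLuc signals from a reporter embedded in the Pmp22 3' UTR of S16 Schwann cells, taken after 24 h compound exposure at 37C; compounds reducing both signals score as inhibitors of expression.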
mTORC1 inh – Acumen qHTS Assay for Inhibitors of the mTORC1 Signaling Pathway in MEF (Tsc2-/-, p53-/-) Cells: Sytravon | Tsc2-/- p53-/- MEF, phospho-rpS6 immunofluorescence/PI, 24 h | hit rate 0.78% among 44,000 | AID 493208, 2011 | Potency, µM (highest dose often 38.3 µM), most hits filed as inhibitors; note: nearly all actives have a fitted effect of over 50% in size
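Readout is phospho-S6 Alexa 488 signal normalized to PI per well, reported as % active cells with thresholds set from rapamycin (7.5 nM) and DMSO controls. Cells: Tsc2-/-, p53-/- MEFs, 24 hrs compound at 37 C; PI cell number serves as viability.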
S16 F2sN tox – Cell viability qHTS assay in S16 Pmp22-F2sN cells | S16 Pmp22-F2sN Schwann cells viability, CellTiter-Glo, 24 h | Potency, µM (top dose mostly 57.5 µM), hits mostly cytotoxic | hit rate 0.48% among 43,000 | AID 1508642, 2021; note: nearly all actives have a fitted effect of over 65% in size
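Used to flag compounds lowering reporter output through toxicity, this quantitative HTS measures ATP-based CellTiter-Glo luminescence in S16 Pmp22-F2sN Schwann cells after 24 h compound exposure at 37C.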
p53null 39C kill – qHTS Screen for Compounds that Selectively Target Cancer Cells with p53 Mutations: Cytotoxicity of p53 Null Cells at the Nonpermissive Temperature. AID 904, 2007. H1299 p53-null (neo) cells, 39C, ATPlite viability, 24 h. hit rate 0.97% among 55,000. Potency, µM (top dose mostly 46.1 µM), most hits filed as cytotoxic; note: nearly all actives have a fitted effect of over 50% in size
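ATP-luminescence viability readout (ATPlite, 20 min RT) after 24 hr compound treatment at 39C of H1299-neo or H1299-p53A138V cells; titration up to 46 uM; normalized to DMSO and 100 uM tamoxifen; Hill-fit AC50.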
p53null 32C tox – qHTS Screen for Compounds that Selectively Target Cancer Cells with p53 Mutations: Cytotoxicity of p53 Null Cells at the Permissive Temperature; AID 903, 2007; hit rate 0.62% among 55,000; Potency, µM (titrated, usually from 46.1 µM), usual class: cytotoxic; H1299-neo p53 null cells, ATP luminescence, 24 h, 32C; note: nearly all actives have a fitted effect of over 55% in size
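H1299-neo (p53 null) cells, 600/well, treated 24 h at 32C with compound up to 46 uM; ATPlite luminescence viability, normalized to DMSO and 100 uM tamoxifen; AC50 by Hill fit.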
A number is an active result; . = inactive; ? = inconclusive; / = no result given; [ ] = remark or other dose. Unless noted, calls come from the whole dose curve; as a rule, active = well fitted curve in the direction sought with a large enough effect; inconclusive = small, poorly fitted or top-dose-only effect, or another doubt; inactive = no such curve, though single readings can be large; an effect the other way counts as inactive or inconclusive.

SMILES | PMP22 txn | mTORC1 inh | S16 F2sN tox | p53null 39C kill | p53null 32C tox
COc1ccccc1CNc1ncnc2c1cnn2-c1ccc(C)cc1 | ? | . | . | . | .
CC(C)Oc1cccc(C2CC(=O)Nc3cc4c(cc32)OCO4)c1 (stereo not given) | 4.3µM | 6.6µM | ? | ? | .
Cc1ccc(NC(=O)c2cc3c(s2)CCCC3)cc1S(=O)(=O)Nc1ccccc1Cl | / | / | / | . | .
N#C/C(=C\c1ccc(-c2ccc(F)cc2F)o1)c1nc2ccccc2[nH]1 | ? | 13µM | . | ? | ?
Cc1ccc(-c2nnc(Nc3ccc(Cl)c(Cl)c3)c3ccccc23)cc1S(=O)(=O)N(C)C | ? | . | . | . | .
O=C(CCNS(=O)(=O)c1ccc2c(c1)CCN2C(=O)C1CC1)N1CCN(c2ccc(F)cc2)CC1 | ? | ? | ? | . | .
Oc1c(C(Nc2ccccn2)c2ccccc2F)ccc2cccnc12 (stereo not given) | ? | ? | 2µM | 3.98µM | ?
CCCc1oc2ccc(NS(=O)(=O)c3ccc(OCC)cc3)cc2c1C(=O)OCC | ? | 14.7µM | . | 17.8µM | .
CCOc1ccc(CNC(=O)c2ccccc2NC(=O)c2nsc3ccccc23)cc1 | ? | ? | . | 13µM | .
Cc1ccc(NC(=O)CCc2c(C)nc3nc(C)nn3c2C)c(Cl)c1 | . | . | . | . | .
CC(=O)Nc1ccc(NC(=O)CN2C(=O)CN(C)C(=O)c3ccccc32)cc1 | . | . | . | . | .
COCCCNC(=O)CCc1c(C)nc2nc(-c3cc(OC)cc(OC)c3)nn2c1C | . | . | . | . | .
Cc1c(Cl)ccc2sc(NC(=O)c3ccc(S(=O)(=O)N4CCCc5ccccc54)cc3)nc12 | . | 15µM | . | . | .
CCOC(=O)c1cccc(NS(=O)(=O)c2cc(Br)cc3c2N(C(=O)C2CC2)CC3)c1 | ? | . | . | . | .
Cc1cccc(Cn2c(Cc3ccccc3)nc3ccccc32)c1 | . | . | . | 20µM | .
CCCCCn1cc2c(c1-c1ccc(Br)cc1)c(=O)n(C)c(=O)n2C | ? | . | . | . | .
O=C(Nc1ccc(Cl)cc1)N1CCC(CN2CCCC2)CC1 | . | . | . | . | .
CCN1CCN(C(=O)Cn2ncc3c4ccccc4n(Cc4c(C)cc(C)cc4C)c3c2=O)CC1 | ? | 16.5µM | ? | ? | .
COc1ccc(Cl)cc1NC(=O)c1c(NCc2cccnc2)sc2c1CCC(C)C2 (stereo not given) | ? | 5.8µM | ? | . | ?
Cc1ccc(S(=O)(=O)Nc2cc3c(cc2N2CCOCC2)n(C)c(=O)n3C)cc1 | / | . | / | . | .
COc1cc(NC(=O)CSc2nc(-c3ccc(C(C)C)cc3)no2)cc(OC)c1 | 9.05µM | . | . | . | .
Cc1ccc(CS(=O)(=O)c2ncc(Cl)c(C(=O)Nc3nnc(C(C)C)s3)n2)cc1 | 8.9µM | 15µM | ? | ? | .
Cc1ccc2scc(N3CCCCC3)c(=O)c2c1 | . | . | . | 13µM | 10µM
CCOC(=O)c1cc(S(=O)(=O)N2CCN(c3cccc(C)c3)C(C)C2)[nH]n1 (stereo not given) | . | . | ? | . | .
CCCNC(=O)c1cc2n(n1)CCCN(Cc1ccc(C)cc1)C2=O | . | . | . | . | .
COc1cc(OC)c(OC)cc1CN1CCc2nc(N3CCN(c4ncccn4)CC3)ncc2C1 | ? | . | . | . | .
Cc1ccc(NC(=O)CSc2c3c(nc4ccccc24)CCCC3)cc1F | ? | . | . | 22.4µM | .
O=C(C1CC1)N1CCc2cc(Br)cc(S(=O)(=O)Nc3ccc(F)c(F)c3)c21 | ? | . | ? | 13µM | 25µM
CC1CCN(c2nc(-c3ccc(C(C)(C)C)cc3)nc3ccccc23)CC1 | ? | . | . | 13µM | 13µM
